For 40 compounds, cell viability results are on record in the supplement of paper PMC10981050.

Counter-ions that a name gives are not always drawn.

This assay has as its system OCI-AML2. Briefly: cell viability relative to vehicle control; higher = less cytotoxic. The following applies: 10 µM; SRSF2 genotype: P95H/wt. A digest of the protocol:
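Screening covered the Selleck bioactive, kinase and epigenetic probe libraries, less identity-inconsistent compounds, on CRISPR-edited mutant clones and isogenic wild-type clones of four leukaemia lines. Cells, at 2000 per well in 50 µL medium, received a single 10 µM acoustically dispensed dose. After 48 h the supernatant was removed and CellTiter-Glo luminescence was read. Viability was analysed in Genedata Screener as percent of the on-plate vehicle control.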
For the compound `Cc1cc(C)c(-c2csc(NC(=O)c3ccccc3)n2)c(C)c1`, the cell viability is 39.5%.
As for `O=C(/C=C/c1ccc(O[C@@H]2O[C@H](CO)[C@@H](O)[C@H](O)[C@H]2O)cc1)c1ccc(O)cc1O` [Isoliquiritin], the figure is 111%.
As for `COc1ccc(-c2oc3c(CC=C(C)C)c(O)cc(O)c3c(=O)c2O[C@@H]2O[C@@H](C)[C@H](O)[C@@H](O)[C@H]2O)cc1` [Baohuoside I], the figure is 101%; as for `CCCCCCCCCC(=O)N[C@@H](Cc1c[nH]c2ccccc12)C(=O)N[C@H](CC(N)=O)C(=O)N[C@@H](CC(=O)O)C(=O)N[C@@H]1C(=O)NCC(=O)N[C@@H](CCCN)C(=O)N[C@@H](CC(=O)O)C(=O)N[C@H](C)C(=O)N[C@@H](CC(=O)O)C(=O)NCC(=O)N[C@H](CO)C(=O)N[C@@H]([C@H](C)CC(=O)O)C(=O)N[C@@H](CC(=O)c2ccccc2N)C(=O)O[C@@H]1C` [Daptomycin], 96%.
In the case of `c1ccc2occc2c1` [2,3-Benzofuran] it was 90.6%.
With `O=C(O)CC(C(=O)O)n1c(O)c(C2=c3cc(Br)ccc3=NC2=O)sc1=S` (stereo not given), the cell viability was 113%.
In the case of `CCN1CCN(c2cc3c(cc2F)c(=O)c(C(=O)O)cn3C2CC2)CC1` [Enrofloxacin] it was 109%; in that of `COc1ccc2c(c1O)-c1c(O)c(OC)cc3c1[C@H](C2)[N+](C)(C)CC3` [Magnoflorine], 103%; in that of `CC(=O)OCC(=O)[C@@]1(O)CC[C@H]2[C@@H]3CCC4=CC(=O)CC[C@]4(C)[C@@]3(F)[C@@H](O)C[C@@]21C` [Fludrocortisone acetate], 113%.
On to `NC(=O)NO` [Hydroxyurea (Cytodrox)], for which the cell viability amounted to 108%.
For `Nc1ncnc2c1nc(Br)n2[C@@H]1O[C@@H]2COP(=O)(O)O[C@H]2[C@H]1O` [8-Bromo-cAMP], the cell viability was determined as 79.8%.
As for `Cc1cccc(Nc2nc(-c3ccncc3)cs2)c1`, the figure is 64.3%; as for `CC12CCC(CC1)C(C)(C)O2` [Eucalyptol], 102%; as for `CCc1c(Cl)c(O)c(Cl)c(O)c1C(=O)O[C@H]1[C@H](O)[C@H](OC)[C@H](OC/C2=C\C=C\C[C@H](O)/C(C)=C/[C@H](CC)[C@@H](O[C@@H]3OC(C)(C)[C@@H](OC(=O)C(C)C)[C@H](O)[C@@H]3O)/C(C)=C/C(C)=C/C[C@@H]([C@@H](C)O)OC2=O)O[C@@H]1C` [Fidaxomicin], 110%.
Turning to `CO[C@H]1/C=C/O[C@@]2(C)Oc3c(C)c(O)c4c(O)c(c(/C=N/N5CCN(C)CC5)c(O)c4c3C2=O)NC(=O)/C(C)=C\C=C\[C@H](C)[C@H](O)[C@@H](C)[C@@H](O)[C@@H](C)[C@H](OC(C)=O)[C@@H]1C` [Rifampin], the cell viability was found to be 96.4%.
Regarding `COc1ccc(C2CNC(=O)C2)cc1OC1CCCC1` (stereo not drawn) [S-(+)-Rolipram], the cell viability was found to be 96.7%.
In the case of `C#C[C@]1(O)CC[C@H]2[C@@H]3CCc4cc(OC5CCCC5)ccc4[C@H]3CC[C@@]21C` [Quinestrol] it was 49.7%.
`COc1cccc2cc(-c3nc([C@H]4CC[C@H](C(=O)O)CC4)n4ncnc(N)c34)[nH]c12`: the cell viability was found to be 26.5%.
As for `O=C(/C=C/c1ccc(O)c(O)c1)c1ccc(O)cc1O` [Butein], the figure is 84.1%.
As for `CN(C)c1ccc(C(=O)NCCCCCCC(=O)NO)cc1`, the figure is 2.92%.
As for `O=c1c2cc(O[C@@H]3O[C@H](CO)[C@@H](O)[C@H](O)[C@H]3O)c(O)cc2oc2cc(O)c([C@@H]3O[C@H](CO)[C@@H](O)[C@H](O)[C@H]3O)c(O)c12` [Neomangiferin], the figure is 101%; as for `O=c1[nH]c(=O)n([C@H]2C[C@H](O)[C@@H](CO)O2)cc1/C=C/Br` [Brivudine], 99.8%; as for `Cc1c(C(=O)Nc2ccc(Oc3ccnc4[nH]cc(-c5ccccc5)c34)c(F)c2)c(=O)n(-c2ccc(F)cc2)n1C`, 24.8%.
On to `CC(=O)CCc1ccc(OC(C)=O)cc1` [Pherocon (4-(4-Acetoxyphenyl)-2-butanone)], for which the cell viability was 119%.
As for `C[C@@H](N)[C@H]1CC[C@H](C(=O)Nc2ccncc2)CC1`, the figure is 85.9%; as for `COC(=O)C=Cc1ccc(O)c(OC)c1` [Ferulic acid methyl ester], 104%.
As for `CN1C(N)=N[C@](C)(c2cc(NC(=O)c3ccc(F)cn3)ccc2F)CS1(=O)=O` [Verubecestat (MK-8931)], the figure is 99.9%; as for `C[C@H]1O[C@@H](Oc2c(-c3cc(O)c(O)c(O)c3)oc3cc(O)cc(O)c3c2=O)[C@@H](O)[C@@H](O)[C@@H]1O` [Myricitrin (Myricitrine)], 108%; as for `O=C(O)C1=CO[C@@H](O[C@@H]2O[C@H](CO)[C@@H](O)[C@H](O)[C@H]2O)[C@H]2[C@@H]1C=C[C@]2(O)CO` [Monotropein], 90.7%.
`CNC(=O)[C@H](Cc1c[nH]c2ccccc12)NC(=O)[C@@H](CC(=O)NO)CC(C)C` [Ilomastat (GM6001, Galardin)]: the cell viability was 113%.
As for `COC(c1ccccc1)(c1ccccc1)[C@H](Oc1nc(C)cc(C)n1)C(=O)O` [Ambrisentan], the figure is 102%.
In the case of `COc1ccc2c3c1O[C@H]1C[C@@H](O)C=C[C@@]31CCN(C)C2` [Galanthamine] it was 109%; in that of `CCC(=O)O[C@@H]1CC(=O)O[C@H](C)C/C=C/C=C/[C@H](O)[C@H](C)C[C@H](CC=O)[C@H](O[C@@H]2O[C@H](C)[C@@H](O[C@H]3C[C@@](C)(O)[C@@H](OC(=O)CC)[C@H](C)O3)[C@H](N(C)C)[C@H]2O)[C@H]1OC` [Midecamycin], 96.2%; in that of `O=C(O)CCc1ccc(O)cc1O` [Hydroumbellic acid], 93.3%.
Take `CCCn1/c(=N/C(=O)c2cccc(C(N)=O)c2)[nH]c2ccccc21` [Takinib]: the cell viability was found to be 74.7%.
As for `Cc1cc(F)c(Nc2ncnc3cc(OCc4ccccc4)ccc23)cc1O`, the cell viability stood at 71.2%.
For the compound `COc1ccc(NC(=O)c2ccc(C(=N)N(C)C)cc2)c(C(=O)Nc2ccc(Cl)cn2)c1` [Betrixaban maleate], the cell viability was found to be 81.3%.
Consider `Cc1cn([C@H]2C=C[C@@H](CO)O2)c(=O)[nH]c1=O` [Stavudine], for which the cell viability came to 97.2%.
In the case of `O=C1/C(=C/c2cccs2)CC/C1=C\c1cccs1` it was 109%; in that of `CN1CC(=O)N2[C@H](c3ccc4c(c3)OCO4)c3[nH]c4ccccc4c3C[C@@H]2C1=O` [Tadalafil (Cialis)], 103%.

In general, cell viability refers to a read-out of living cells in per cent, often relative to untreated cells.
